These results are taken from PubChem BioAssay (NCI).

Structures are written as SMILES. About 79,000 compounds went through this panel and 15% of them were active in at least one assay; those are over-represented in the sample as a whole. Unmarked numbers belong to inactive results. The source made the active and inactive calls. Cut-off read from the data, not from the text of the source: active = growth inhibition above about 70%; inactive = the rest.

Assay [1] is described as follows: NCI Yeast Anticancer Drug Screen. Data for the rad50 strain (AID 155).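 Note: 0% = growth of vehicle-only cultures of the same strain.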 Particulars: S. cerevisiae rad50 strain growth inhibition, active compounds read high. Put shortly:
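A DNA repair-deficient yeast mutant serves as the test organism; compound-induced growth inhibition is calculated against vehicle-treated cells.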

A short description of assay [2]: NCI Yeast Anticancer Drug Screen. Data for the mec2-1 strain (AID 157). Particulars: S. cerevisiae mec2-1 strain, active compounds read high. The method in brief:
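Cells of the genetically defined mec2-1 yeast strain are incubated with test compound. Inhibition of growth is calculated against vehicle-treated controls.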

Assay [3] can be described thus: NCI Yeast Anticancer Drug Screen. Data for the sgs1 mgt1 strain (AID 161).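 Note: 0% = growth of cultures given vehicle only.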 Particulars: S. cerevisiae sgs1 mgt1 strain, active compounds read high. The method in brief:
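Test agents were incubated with a DNA-repair-mutant yeast strain. Growth was then read and compared against vehicle-treated controls.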

Assay [4] in a line: NCI Yeast Anticancer Drug Screen. Data for the cln2 rad14 strain (AID 165).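 Note: 0% = growth equal to vehicle treated cultures.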 The following applies: S. cerevisiae cln2 rad14 strain, active compounds read high. Put shortly: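 The screen exposed genetically defined yeast (cln2 rad14) to test compounds and scored growth inhibition relative to vehicle-treated controls.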
The nature of assay [5]: NCI Yeast Anticancer Drug Screen. Data for the bub3 strain (AID 167). Particulars: S. cerevisiae bub3 mutant strain, active compounds read high. Put shortly: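 Inhibition values come from growth of compound-treated mutant yeast normalised to vehicle-treated controls.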
Assay [6] is described as follows: NCI Yeast Anticancer Drug Screen. Data for the mlh1 rad18 strain (AID 175). Particulars: S. cerevisiae mlh1 rad18 strain growth inhibition, active compounds read high. The method in brief: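 Compound-treated yeast growth, normalised to vehicle controls. Strain bears defined DNA repair mutations.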
Setting [7] is: at 5.0 µM (retest, dose inferred, filed as 0.5).
Setting [8] is: at 50.0 µM (retest, dose inferred, filed as 5.0).

As for `CC1(C)C2CCC1(CS(=O)O)C(=O)C2.[Ag]` (stereo not given), the growth inhibition in assay [1] (setting [7]) was 99% (active); in assay [1] (setting [8]) it was 99% (active); in assay [1] (at 50.0 µM), 99.2% (active); in assay [2] (setting [7]), 100% (active); in assay [2] (setting [8]), 99% (active); in assay [2] (at 50.0 µM), 99.5% (active). In addition, the growth inhibition in assay [3] (setting [7]) is 100% (active); in assay [3] (setting [8]) it was 99% (active); in assay [3] (at 50.0 µM), 99.5% (active); in assay [4] (setting [7]) it was 99% (active); in assay [4] (setting [8]), 99% (active); in assay [4] (at 50.0 µM) it was 98.7% (active). Besides, the growth inhibition is 99% (active) in assay [5] (setting [7]); 99% (active) in assay [5] (setting [8]); 99.5% (active) in assay [5] (at 50.0 µM); 100% (active) in assay [6] (setting [7]); 99% (active) in assay [6] (setting [8]); 99.6% (active) in assay [6] (at 50.0 µM).

As to `N#[N+]c1c([O-])ccc2nc3ccccc3nc12`, the growth inhibition in assay [1] (setting [7]) was -101%; in assay [1] (setting [8]), 12%; in assay [1] (at 50.0 µM), 68.4%; in assay [2] (setting [7]), -43%; in assay [2] (setting [8]), -45%; in assay [2] (at 50.0 µM) it was 40.7%. In addition, the growth inhibition in assay [3] (setting [7]) is -56%; in assay [3] (setting [8]), -30%; in assay [3] (at 50.0 µM), 10.2%; in assay [4] (setting [7]), -52%; in assay [4] (setting [8]), -65%; in assay [4] (at 50.0 µM), -1.5%. Also, the growth inhibition in assay [5] (setting [7]) is -59%; in assay [5] (setting [8]), -69%; in assay [5] (at 50.0 µM), -14.9%; in assay [6] (setting [7]), -114%; in assay [6] (setting [8]) it was -56%; in assay [6] (at 50.0 µM) it was 66.9%.

For `COc1ccc2nc3cc(Cl)ccc3c(NCCC[N+](C)(C)CCCCCCCCCC[N+](C)(C)CCCNc3c4ccc(Cl)cc4nc4ccc(OC)cc34)c2c1`, the growth inhibition is 44% in assay [1] (setting [7]); 98% (active) in assay [1] (setting [8]); 96% (active) in assay [1] (at 50.0 µM); 22% in assay [2] (setting [7]); 98% (active) in assay [2] (setting [8]); 88.3% (active) in assay [2] (at 50.0 µM). The growth inhibition in assay [3] (setting [7]) was 29%; in assay [3] (setting [8]) it was 98% (active); in assay [3] (at 50.0 µM) it was 95.8% (active); in assay [4] (setting [7]), 24%; in assay [4] (setting [8]), 94% (active); in assay [4] (at 50.0 µM), 55.8%. The growth inhibition in assay [5] (setting [7]) was 21%; in assay [5] (setting [8]), 98% (active); in assay [5] (at 50.0 µM) it was 6.45%; in assay [6] (setting [7]), 41%; in assay [6] (setting [8]), 99% (active); in assay [6] (at 50.0 µM), 96.2% (active).

For the compound `COc1ccc(S)cc1`, the growth inhibition in assay [1] (setting [7]) was 0%; in assay [1] (setting [8]), 72% (active); in assay [1] (at 50.0 µM) it was 78.9% (active); in assay [2] (setting [7]), 3%; in assay [2] (setting [8]), 51%; in assay [2] (at 50.0 µM), 39.7%. Also, the growth inhibition in assay [3] (setting [7]) was 0%; in assay [3] (setting [8]), 89% (active); in assay [3] (at 50.0 µM), 94% (active); in assay [4] (setting [7]) it was -3%; in assay [4] (setting [8]), 80% (active); in assay [4] (at 50.0 µM), 69.5%. The growth inhibition was 0% in assay [5] (setting [7]); 62% in assay [5] (setting [8]); 76.5% (active) in assay [5] (at 50.0 µM); 2% in assay [6] (setting [7]); 86% (active) in assay [6] (setting [8]); 83.8% (active) in assay [6] (at 50.0 µM).

As for `COC(=O)C1(Cc2ccccc2C)Cc2ccc(C)cc2C1=O` (stereo not given), the growth inhibition in assay [1] (setting [7]) is -1%; in assay [1] (setting [8]) it was 22%; in assay [1] (at 50.0 µM) it was 49.3%; in assay [2] (setting [7]), -2%; in assay [2] (setting [8]) it was 28%; in assay [2] (at 50.0 µM), 25.9%. In addition, the growth inhibition in assay [3] (setting [7]) was 13%; in assay [3] (setting [8]), 47%; in assay [3] (at 50.0 µM) it was 64.9%; in assay [4] (setting [7]) it was -3%; in assay [4] (setting [8]) it was 4%; in assay [4] (at 50.0 µM) it was 31.8%. The growth inhibition in assay [5] (setting [7]) is 9%; in assay [5] (setting [8]), 71% (active); in assay [5] (at 50.0 µM) it was 64.3%; in assay [6] (setting [7]), -2%; in assay [6] (setting [8]), 30%; in assay [6] (at 50.0 µM), 65.9%.

Turning to `Oc1cc(Br)ccc1/C=N/Nc1ccccn1`, the growth inhibition was -8% in assay [1] (setting [7]); 46% in assay [1] (setting [8]); -38.4% in assay [1] (at 50.0 µM); -11% in assay [2] (setting [7]); 60% in assay [2] (setting [8]); -13.6% in assay [2] (at 50.0 µM). For the same compound, the growth inhibition was -19% in assay [3] (setting [7]); 6% in assay [3] (setting [8]); 15.6% in assay [3] (at 50.0 µM); -1% in assay [4] (setting [7]); 53% in assay [4] (setting [8]); -21.8% in assay [4] (at 50.0 µM). The growth inhibition in assay [5] (setting [7]) was 0%; in assay [5] (setting [8]), 46%; in assay [5] (at 50.0 µM) it was -3.4%; in assay [6] (setting [7]) it was -10%; in assay [6] (setting [8]), 27%; in assay [6] (at 50.0 µM) it was 1.05%.

On to `O=C1NC(O)c2cccc(Cl)c2O1` (stereo not given), for which the growth inhibition in assay [1] (setting [7]) was 52%; in assay [1] (setting [8]), 99% (active); in assay [1] (at 50.0 µM), 88.8% (active); in assay [2] (setting [7]), 22%; in assay [2] (setting [8]), 99% (active); in assay [2] (at 50.0 µM), 92.2% (active). The growth inhibition is 17% in assay [3] (setting [7]); 99% (active) in assay [3] (setting [8]); 83.3% (active) in assay [3] (at 50.0 µM); 5% in assay [4] (setting [7]); 99% (active) in assay [4] (setting [8]); 97.8% (active) in assay [4] (at 50.0 µM). Moreover, the growth inhibition in assay [5] (setting [7]) was 15%; in assay [5] (setting [8]), 98% (active); in assay [5] (at 50.0 µM), 94.8% (active); in assay [6] (setting [7]) it was 28%; in assay [6] (setting [8]), 99% (active); in assay [6] (at 50.0 µM), 98.3% (active).

For the compound `COC(=O)C(O)(/C(=N\O)c1ccccc1)c1ccccc1` (stereo not given), the growth inhibition in assay [1] (setting [7]) is 0%; in assay [1] (setting [8]), 0%; in assay [1] (at 50.0 µM), 4.8%; in assay [2] (setting [7]), 0%; in assay [2] (setting [8]), -1%; in assay [2] (at 50.0 µM), 16.7%. For the same compound, the growth inhibition in assay [3] (setting [7]) is 5%; in assay [3] (setting [8]) it was 0%; in assay [3] (at 50.0 µM), 25.6%; in assay [4] (setting [7]), -1%; in assay [4] (setting [8]) it was -5%; in assay [4] (at 50.0 µM), 71.1% (active). For the same compound, the growth inhibition in assay [5] (setting [7]) is 0%; in assay [5] (setting [8]), -8%; in assay [5] (at 50.0 µM), 29.1%; in assay [6] (setting [7]), 0%; in assay [6] (setting [8]), -2%; in assay [6] (at 50.0 µM), 8.35%.

Turning to `C/C(=N\NC(=S)N1CCN(c2cnccn2)CC1)c1ccccn1`, the growth inhibition is 24% in assay [1] (setting [7]); 98% (active) in assay [1] (setting [8]); 91.4% (active) in assay [1] (at 50.0 µM); 23% in assay [2] (setting [7]); 99% (active) in assay [2] (setting [8]); 89.9% (active) in assay [2] (at 50.0 µM). The growth inhibition in assay [3] (setting [7]) is 19%; in assay [3] (setting [8]), 99% (active); in assay [3] (at 50.0 µM), 86.1% (active); in assay [4] (setting [7]) it was 10%; in assay [4] (setting [8]), 99% (active); in assay [4] (at 50.0 µM), 88.2% (active). Further, the growth inhibition in assay [5] (setting [7]) is 30%; in assay [5] (setting [8]), 99% (active); in assay [5] (at 50.0 µM), 85.3% (active); in assay [6] (setting [7]), 28%; in assay [6] (setting [8]), 99% (active); in assay [6] (at 50.0 µM), 91.7% (active).

`O=C(/N=C1\N=Nc2nc(C(C(=O)c3cccs3)c3nc4n(c3O)/C(=N/C(=O)Nc3ccc(Cl)cc3)N=N4)c(O)n21)Nc1ccc(Cl)cc1` (stereo not given): the growth inhibition in assay [1] (setting [7]) is -22%; in assay [1] (setting [8]), 5%; in assay [1] (at 50.0 µM), 38.7%; in assay [2] (setting [7]) it was -12%; in assay [2] (setting [8]), 23%; in assay [2] (at 50.0 µM), 63.4%. Further, the growth inhibition in assay [3] (setting [7]) is -1%; in assay [3] (setting [8]), 7%; in assay [3] (at 50.0 µM), 66.2%; in assay [4] (setting [7]) it was -33%; in assay [4] (setting [8]) it was 7%; in assay [4] (at 50.0 µM) it was 63.6%. In addition, the growth inhibition is -38% in assay [5] (setting [7]); 27% in assay [5] (setting [8]); 66.8% in assay [5] (at 50.0 µM); -27% in assay [6] (setting [7]); 43% in assay [6] (setting [8]); 49.3% in assay [6] (at 50.0 µM).
